Screening data as filed in PubChem.
Hits are enriched below; roughly 19% of the tested compounds scored in any of these assays.
Pf growth 96h: Primary qHTS for delayed death inhibitors of the malarial parasite plastid, 96 hour incubation. P. falciparum luciferase reporter growth, 96 h. Potency, µM (series often up to 28.7 µM), for the others: at the top dose activity change, negative = inhibition, actives largely listed as inhibitors. hit rate 6.9% among 320,000. AID 504834, 2011; also: potency is read from the fitted curve at half-maximal effect; % is scaled to controls: 0 for no effect and ±100 for the full control effect
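P. falciparum expressing integrated firefly luciferase, in erythrocytes at 2% hematocrit, 0.05% parasitemia, incubated with compounds 96 h at 37 C, 5% CO2. Growth inhibition read as loss of luminescence; two-generation exposure targets delayed-death apicoplast inhibitors.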
Pf growth 48h: Primary qHTS for delayed death inhibitors of the malarial parasite plastid, 48 hour incubation | P. falciparum luciferase growth in erythrocytes, 48 h | Potency, µM (highest dose often 28.7 µM), for the others: top-dose activity change, negative = inhibition, actives largely listed as inhibitors | hit rate 5.9% among 310,000; also: potency is read from the fitted curve at half-maximal effect; % is scaled to controls: 0 for no effect and ±100 for the full control effect
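Luciferase-expressing P. falciparum in infected erythrocytes (2% hematocrit, 0.1% parasitemia final) in RPMI 1640/0.5% Albumax were exposed to compound for 48 hours at 37 C, 5% CO2; growth read as luminescence.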
Cycloheximide cs: Cycloheximide Counterscreen for Small Molecule Inhibitors of Shiga Toxin; cell reporter, cycloheximide protein synthesis inhibition counterscreen; max response, %; hit rate 12% among 300,000; in the data active = max response mostly above about 13%, no sharp cut-off; inactive = mostly below about 14%; also: read at 38.3 µM for the half of the compounds with a filed dose; 0% is about no effect
LASV entry inh: qHTS for Inhibitors of binding or entry into cells for Lassa Virus; Lassa virus pseudotype entry inhibition, cell reporter; Potency, µM (highest dose often 37.9 µM), for inactives: at the highest dose activity change, negative = inhibition, usual class: inhibitors; hit rate 1.2% among 300,000; AID 540256, 2011; calls by dose curve; tested in HEK293 cells; also: potency is read from the fitted curve at half-maximal effect; % is scaled to controls: 0 for no effect and ±100 for the full control effect; nearly all actives have a fitted effect of over 50% in size
Shiga toxin inh: A qHTS for Small Molecule Inhibitors of Shiga Toxin | Vero cells, Shiga toxin protein synthesis inhibition reporter | inhibition, % at 38.7 µM | hit rate 9.2% among 290,000 | AID 2315, 2010; in the data active = inhibition mostly above about 28%, no sharp cut-off; inactive = mostly below about 43%; also: 0% is about no effect
MARV entry inh: qHTS for inhibitors of binding or entry into cells for Marburg Virus. Marburg virus pseudotyped entry inhibition, cell reporter. AID 540276, 2011. hit rate 1.8% among 300,000. Potency, µM (doses to about 37.8 µM), without a hit: top-dose activity change, negative = inhibition, hits mostly inhibitors; calls by dose curve; tested in HEK293 cells; also: potency is read from the fitted curve at half-maximal effect; % is scaled to controls: 0 for no effect and ±100 for the full control effect
* = called active by the depositor; i = inactive; ? = inconclusive; / = not tested or not shown; + = active, no number; [ ] = dose if it differs, or a comment. Unless noted, calls follow the shape of the dose curve; as a rule, active = well fitted inhibition curve with a large enough effect; inconclusive = small, poorly fitted or top-dose-only effect, or another doubt; inactive = no such curve, though single readings can be large or run the other way.

SMILES	Pf growth 96h	Pf growth 48h	Cycloheximide cs	LASV entry inh	Shiga toxin inh	MARV entry inh
CCCC1C2C(=O)N(c3ccccc3OC)C(=O)C2ON1c1ccccc1 (stereo unspecified)	-18.7%	0.1%	-1.9	0.5%	-6.8	1.9%
N#CCSCC(=O)Nc1ccc(F)cc1	30.7%[5.75 µM]	-5.6%	-2.0	25.4%	-12.0	14.2%
CCOC(=O)Cc1csc(NC(=O)Cc2cccs2)n1	/	12.7%	-2.5	-16.0%	1.9	-7.7%
O=C(CSc1nnc(CNC(=O)C23CC4CC(CC(C4)C2)C3)n1-c1ccc(F)cc1)Nc1ccc(F)cc1	?	-27.7%	7.1	-18.1%	-9.6	?
CC1CCN(S(=O)(=O)N2CCC(C(=O)O)CC2)CC1	?	15.0%	6.4	3.9%	7.1	10.4%
COc1ccc(/C=C(\CC(=O)O)c2nc3ccccc3s2)cc1O	-0.5%	63.3%	25.8	-6.2%	71.9*	18.0%[46.1 µM]
COC(=O)Oc1ccc(/C=N/NS(=O)(=O)c2ccccc2)cc1OC	229.4%	5.2%	7.8	-26.3%[46.1 µM]	/	?
NC1=N[C@H](O)[C@H]2C3O[C@]4(O)O[C@H](C(O)[C@@]2(N1)[C@@H]4O)C3(O)CO (stereo partly specified)	/	/	11.0	/	-11.6	/
O=C1CC[C@@H](CN(Cc2ccccc2)Cc2cn[nH]c2-c2cc3ccccc3o2)N1	14.7µM*	?	-0.8	?	-6.1	?
Cc1c(C=O)c2ccccn2c1C(=O)c1ccccc1	/	-9.1%	-2.2	-6.6%	-17.8	-11.8%[46.1 µM]
Cc1c(C)c2cc3c(C)coc3cc2oc1=O	5.22µM*	33.6%	-1.9	/	-3.5	/
CCOc1cc(CNc2cccc3[nH]c(C)nc23)ccc1OC	18.2%	11.7µM*	-3.1	-19.9%[46.1 µM]	-12.8	?
CC(C)CC(=O)NCC(c1ccc2c(c1)OCO2)N1CCN(c2ccccc2F)CC1 (stereo unspecified)	/	/	/	1.2%[46.1 µM]	/	/
CCOC(=O)c1csc(-c2ccc3c(c2)CCO3)n1	112.5%	274.2%	41.3*	19.1%[46.1 µM]	58.7*	?
CCOc1ccc(/C=C/C(=O)CCC(=O)O)cc1	-59.7%	140.7%	53.9*	9.9%	73.7*	-0.2%[46.1 µM]
O=C(Cn1ccc([N+](=O)[O-])n1)c1ccccc1	5.4%	21.1%	7.6	4.0%	17.1	-0.9%
Cc1ccc(S(=O)(=O)N(C)C)cc1-n1c(SCC(=O)Nc2ccc(F)cc2)nc2ccccc2c1=O	9.28µM*	9.28µM*	3.7	/	-1.0	-3.2%
Cc1ccc(N(Cc2ccccc2)C(=O)c2ccc(S(=O)(=O)N3CCOCC3)cc2)cc1	?	13.1µM*	/	-16.7%	/	-4.7%
Cc1nc(-c2ccncc2)sc1C(=O)Nc1ccc(Cl)cc1	-8.4%	?	-1.7	9.6%	-10.2	-9.8%[46.1 µM]
Cc1ccc(NC(=O)N2CCCCCC2)cc1C	37.0%	65.3%	44.3*	-16.4%[46.1 µM]	69.0*	?
CCOc1ccc(/C=C/C(=O)c2cc(Br)ccc(=O)c2O)cc1	9.28µM*	10.4µM*	9.4	?	9.2	?
C#CCSc1nc2sc3c(c2c(=O)n1Cc1ccccc1)CCCC3	/	/	/	-14.1%[46.1 µM]	/	/
CCn1c2ccccc2c2cc(CN3CCN(Cc4cc(OC)ccc4O)CC3)ccc21	52.7%	1.17µM*	8.3	?	24.8	?
CN(CCCNC(=O)c1cccc(N2CCCC2=O)c1)c1ccccc1	61.1%	?	15.6*	4.9%	14.5	-12.7%
CC1(C)Cc2cccc(Oc3cc(NN4CCCCC4)c([N+](=O)[O-])cc3[N+](=O)[O-])c2O1	1.47µM*	?	-1.9	/	-7.8	/
SMILES	Pf growth 96h	Pf growth 48h	Cycloheximide cs	LASV entry inh	Shiga toxin inh	MARV entry inh
CCN(CC)C(=O)CN(c1ccc2c(c1)OCO2)S(C)(=O)=O	-1.8%	/	-0.6	0.3%	-5.1	12.7%
CN1c2ccccc2-c2nc3ccccc3n2C1c1ccccn1 (stereo unspecified)	/	9.28µM*	20.8	0.9%	23.9	-13.6%
CSc1cccc(CN2CCN(CCC(C)C)C(CCO)C2)c1 (stereo unspecified)	?	-25.7%	-1.0	-22.3%[46.1 µM]	-5.5	?
CC(=O)c1cccc(NC(=O)c2cnn(-c3ccccc3)c2C)c1	97.7%	97.2%	45.1*	/	89.9*	/
COC(=O)c1ccc(CC(=O)c2nc3ccccc3s2)cc1	?	-7.6%	20.3*	-6.9%	19.7	6.4%
CCc1nonc1NC(=O)c1oc2ccccc2c1C	?	9.28µM*	36.3*	2.5%[46.1 µM]	23.6	13.3%[46.1 µM]
Cc1cccc2sc(N(CCCN(C)C)C(=O)c3ccc4ncsc4c3)nc12	?	?	19.7*	/	37.6*	/
Cc1ccc(Cl)cc1NC(=S)N(Cc1ccccc1)Cc1cccnc1	-27.9%	10.4µM*	-2.2	?	-0.8	?
CCOC(=O)N1CCC(Nc2c(-c3ccc(C)c(C)c3)c(=O)c2=O)CC1	0.522µM*	-6.7%	6.2	-15.1%	-9.0	?
CCCc1cc(-c2[nH]ncc2-c2ccc(C(=O)OCC)o2)c(O)cc1O	7.1%	6.57µM*	-1.8	-17.4%	-14.6	?
CC(C)n1nc(C(=O)Nc2cccc(S(=O)(=O)N3CCOCC3)c2)c2ccccc2c1=O	10.4µM*	?	/	/	/	/
CC1(C#CC[N+]2(C)CCCCC2)CCC2C(O1)c1ccccc1OC2(C)C (stereo unspecified)	3.7µM*	11.7µM*	-6.2	-0.4%	-16.7	-0.5%
Cc1ccc(N=CN(C)C=Nc2ccc(C)cc2C)c(C)c1	-9.8%	-15.1%	/	/	/	/
O=C(CN1CCCC1)Nc1ccc(NC(=O)Nc2ccccc2)cc1	/	-3.1%	39.3*	?	54.0*	0.8%
COc1ccc2nc(N3CCCC(C(=O)NCCCN4CCN(C)CC4)C3)sc2c1 (stereo unspecified)	/	7.7%	16.2	51.9%	-2.1	-16.2%
CNC(=S)Nc1cc(C(=O)N2CCCC2)ccc1N1CCCC1	5.22µM*	22.2%	6.7	/	26.1	/
C[C@H](Cc1ccc(O)c(O)c1)[C@@H](C)Cc1ccc(O)c(O)c1	/	/	/	?	/	14.1µM*
COc1cccc(OC)c1OCC(O)CN1CCN(c2ccccc2F)CC1 (stereo unspecified)	4.65µM*	-11.6%	-3.2	/	-4.2	/
Cc1ccc(/C=C/C(=O)NCCCN2CCN(CCCNC(=O)/C=C/c3ccc(C)o3)CC2)o1	311.3%	-24.6%	-1.0	-2.0%	6.3	-6.3%
O=C(Cc1ccccc1F)Nc1ccccc1-c1ccccc1	44.4%	9.1%	27.5*	/	69.5*	13.5%[46.1 µM]
O=C(CSc1nc(=O)n(CCCN2CCOCC2)c2c1CCCC2)Nc1ccc(F)c(F)c1	?	?	/	-23.9%	/	-3.8%
Cc1nc(-c2ccccc2)sc1C(=O)Nc1ccccc1F	-0.6%	-25.1%	46.3*	-13.5%	28.8	-25.6%
CC/C(=N\NC(=S)Nc1ccccc1)c1c(O)[nH]c(=O)[nH]c1=O	?	24.7%	28.7*	/	31.9*	/
Cc1cc(C(=O)NCC(c2ccco2)N(C)C)ccc1[N+](=O)[O-] (stereo unspecified)	5.8%	-5.4%	8.9*	2.7%	-4.0	0.9%[46.1 µM]
CCOC(=O)C1=C(N)Oc2cc(C)n(C)c(=O)c2C1c1ccncc1 (stereo unspecified)	-0.6%[5.75 µM]	11.2%	-0.7	5.8%	22.1	24.2%
